Reference: ChEMBL document CHEMBL3988442, “University of Dundee, Small-Polar-MMV Screening Library” (2021)
About 13,000 (27%) of roughly 48,000 compounds showed an effect of 50% or more. The list shows a part of the results.

Test system: Wolbachia pipientis
Assay: Anti-Wolbachia Cell-Based Screen
Type: functional
Set-up: scale not given: in the data most compounds retested in dose-response had high values
Settings: 5 µM

| SMILES | Percent Effect [%] |
| --- | --- |
| CCc1nsc(N2CCN(Cc3ccno3)CC2)n1 | -4.168 |
| Nc1cc(CCC2CN(Cc3ccc(C(=O)O)cc3)CCO2)ccn1 (stereo not given) | 7.558 |
| COc1ccc(OC)c(NC(=O)N2CCCC2c2ccco2)c1 (stereo not given) | -3.414 |
| CCC[C@H]1CN(CCS(C)(=O)=O)C[C@@H]1NC(=O)Cn1cc(C)cn1 | -15.47 |
| COCCNCc1cc2ccc(C)c(C)c2[nH]c1=O | 110.6 |
| CCN1CCOC(CNCc2ccccc2OCc2ccccn2)C1 (stereo not given) | 9.704 |
| O=C1CO[C@H]2CN(C3CCOCC3)C[C@H]2N1Cc1ccc(F)cc1 | 15.12 |
| Nc1ccc(C(=O)N2CCCC(c3nccn3Cc3cscn3)C2)cn1 (stereo not given) | -28.34 |
| COCc1c(C(=O)N2CCCC(C(=O)c3ccccc3)C2)noc1C (stereo not given) | 18.29 |
| O=C(c1scc2c1OCCO2)N1CCOC(Cc2ccc(F)cc2)C1 (stereo not given) | -34.62 |
| CS(=O)(=O)NC[C@H]1Cn2c(-c3ccccc3)cnc2CO1 | -16.47 |
| Cn1ccnc1CN1CCN(CC(O)c2ccco2)CC1 (stereo not given) | 3.847 |
| Cc1ccc(N2CCCC(N(C)Cc3nc(C)c(C)o3)C2)nn1 (stereo not given) | -10.05 |
| CCN1CCN(C(=O)c2cc(F)cc3nc(C)c(C)nc23)CC1 | -0.6809 |
| COc1ncccc1CNC(=O)NCCNC(=O)c1ccco1 | 0.6647 |
| CCCS(=O)(=O)N1CCC(n2nc(-c3cc(C)oc3C)ccc2=O)CC1 | 123.5 |
| Cc1nnc(NC(=O)CN2CCCC(c3ccn[nH]3)C2)s1 (stereo not given) | 8.304 |
| COCCN1C(=O)[C@]2(CC[C@@H]3CN(C(=O)NCC(C)C)C[C@@H]32)N=C1C | -10.16 |
| CN1CCCC1c1cccc(Cc2ccc(F)cc2)n1 (stereo not given) | 109.9 |
| COCC(C)Nc1ccc(-c2nc(Cc3ccc(F)cc3)no2)cn1 (stereo not given) | -40.71 |
| N#Cc1ccsc1N1CCC(Sc2ccncc2)C1=O (stereo not given) | 81.54 |
| CC(CNC(=O)CCc1ccccn1)c1ccsc1 (stereo not given) | 1.276 |
| COC(C(=O)N1CCN(c2cccc(Cl)c2)C(=O)C1)c1ccccc1 (stereo not given) | -8.872 |
| CN(Cc1nc2ccccc2n1C)CC1CCCN1c1cccnn1 (stereo not given) | -5.038 |

| SMILES | Percent Effect [%] |
| --- | --- |
| CCc1cc(CN(C)C(=O)c2nnc(CN(C)C)o2)on1 | -21.92 |
| N#Cc1ccc(N2CCC(c3nc(C(F)(F)F)c[nH]3)CC2)nc1 | -13.67 |
| COc1ccc(OC)c(-n2cnnc2C)c1 | -0.7087 |
| COC(=O)c1sccc1S(=O)(=O)N1CCC(Oc2cccnn2)CC1 | 13.23 |
| Cc1ccccc1OCC1CCCN(C(=O)CNC(=O)N(C)C)C1 (stereo not given) | 1.963 |
| CCn1c(=O)c2sccc2n(CC(=O)Nc2cccc(Cl)c2)c1=O | 148.7 |
| O=C(CC1CC1)N1CCC2(CCCN(CCOc3ccccc3)C2)C1.O=C(O)C(F)(F)F (stereo not given) | 117.3 |
| O=C(O)Cc1nc2nccc(-c3ccc(F)cc3)n2n1 | 127 |
| Cc1ccsc1C(=O)N1CCN(Cc2cscn2)CC1 | 118.4 |
| Cc1csc([C@@H]2C[C@@H]3CCN(Cc4cnn(C)c4)C[C@H]3O2)n1 | -7.419 |
| OC[C@@H]1CCCN1c1ccc(-c2nc(CCc3ccccc3)no2)cn1 | 1.286 |
| Cc1cc(Nc2ccc(F)cn2)cc(C2CCCN2)n1 (stereo not given) | 111.9 |
| OCC1(CC2CC2)CCCN(Cc2ccc(C(F)(F)F)nc2)C1 (stereo not given) | -8.11 |
| CN1CCC(CNC(=O)c2ccc3cccc(Cl)c3n2)C1 (stereo not given) | 16.58 |
| OCC(CO)N1CCC(c2nnc(Cn3ccnc3)n2C2CC2)CC1 | 11.43 |
| COc1cccc(CCC2CCCN(C(C)=O)C2)c1 (stereo not given) | -117.1 |
| CC1CN(CC(=O)N2CCCC2)CCN1c1ccc2nncn2n1 (stereo not given) | -2.378 |
| O=C(C1=NN(Cc2ccccc2)c2ccccc2S1(=O)=O)N1CCCC1 | 25.7 |
| c1cncc(CNc2ncnc3c2CCN(Cc2ccsc2)CC3)c1 | -11.45 |
| Cc1ccsc1[C@@H]1CCN(C(=O)CCC(=O)N2CCCCCC2)C[C@H]1O | -6.445 |
| Cc1ccc2nc(C3CCN(CC(C)C)CC3)nc(O)c2c1 | 129.6 |
| O=C(O)C(F)(F)F.O=C(c1ccco1)N1CCO[C@@H]2CN(c3ccccn3)CC[C@@H]2C1 | 6.986 |
| CCCc1n[nH]c(C2CN(C(=O)c3ccnc(C4CC4)n3)CCO2)n1 (stereo not given) | 146 |
| O=C(c1cccnc1-n1cncn1)N1CCN(CC2CC2)CC1 | -14.6 |

| SMILES | Percent Effect [%] |
| --- | --- |
| CC(C)c1nccn1C1CCCN(C(=O)c2ccsc2)C1 (stereo not given) | -9.917 |
| CC(C)c1nc(C2CCCN2CCc2ccncc2)no1 (stereo not given) | -3.016 |
| CCc1nc(C2CCCN2C(=O)CCc2cscn2)no1 (stereo not given) | 107.6 |
| CCN1CCC(N2CCC(C(=O)N(C)C)CC2)CC1.O=C(O)C(F)(F)F.O=C(O)C(F)(F)F | 104.7 |
| CCCN1CC2(CCN(C)CC2)CC1C(=O)NCc1cc(C)nn1C (stereo not given) | 6.557 |
| CC(=O)NCc1nnn2c1CN(c1ncccn1)CCC2 | 96.74 |
| Cc1nn(-c2ccccc2)nc1C(=O)N1CCCC1c1cnn(C)c1 (stereo not given) | 5.794 |
| Cc1cccc(C(=O)N2CCC3(CC(C(=O)N(C)C(C)C)=NO3)C2)c1 (stereo not given) | 115.7 |
| CCc1ccccc1C(=O)N1C[C@@H](CN2CCOCC2)[C@@H](CO)C1 | -4.214 |
| O=C(c1ccc2c(c1)CCO2)N1CCN(c2ncccn2)CC1 | 13.67 |
| Cc1ccc(C(=O)N(C)Cc2ccc(Br)o2)c(=O)[nH]1 | 131.8 |
| CSCC(C)(O)CNc1cccc(F)c1C#N (stereo not given) | -5.996 |
| O=C(O)C(F)(F)F.c1cc(CN2CCC3(CCOCC3COCC3CC3)CC2)co1 (stereo not given) | -40.89 |
| CN1CC2(CCCN(Cc3cccc(Oc4ccccc4)c3)C2)OC1=O (stereo not given) | 123.2 |
| Cc1ccc(CNC(=O)N2CCOCC2C2CC2)cc1F (stereo not given) | -8.546 |
| Fc1cnc(NCC2Cn3nnc(-c4ccccc4)c3CO2)nc1 (stereo not given) | -26.66 |
| CCN(CC1CCOC1)C(=O)CCc1nc(C(C)(C)C)no1 (stereo not given) | -1.689 |
| CCS(=O)(=O)NC1CCc2c(ccc(=O)n2CC2CC2)C1 (stereo not given) | 2.839 |
| CS(=O)(=O)NC[C@@H]1OC[C@H]2CN(C(=O)c3ccc[nH]3)CC[C@H]21 | -14.53 |
| O=C(NCC1COC2(CCOCC2)O1)c1csc(-c2cccc(Cl)c2)n1 (stereo not given) | 108.1 |
| CC(NC(=O)CN(C)C(C)C)c1ccc(Oc2cccnc2)c(F)c1 (stereo not given) | 102.4 |
| CCCc1noc(CCC(=O)N2CCCC(n3ccnc3C)C2)n1 (stereo not given) | 4.516 |
